TDP1 cell CPT: DT40-hTDP1 cell growth loss with CPT; chicken DT40 Tdp1-/-;hTDP1 cells + 20 nM CPT, ATP luminescence, 48 h; Potency, µM (top dose mostly 46.2 µM), for the others: top-dose activity change, negative = growth inhibition, actives largely listed as inhibitors; actives 12% (n = 420,000); note: potency is the fitted concentration of half-maximal effect; nearly all actives have a fitted effect of over 55% in size
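Chicken DT40 Tdp1-/- cells stably complemented with human TDP1 were seeded at 400 cells/well in medium containing 20 nM camptothecin, exposed to pin-transferred compounds, and grown at 37 °C for at least 48 hr. Viability was read as ATP luminescence.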
HT1080NT lethal: kills 2HG-producing HT-1080-NT fibrosarcoma cells; HT-1080-NT fibrosarcoma viability, CellTiter-Glo ATP luminescence, 48 h; Potency, µM (highest dose often 46.1 µM), for the others: top-dose activity, negative = less viability, usual class: cytotoxic; actives 1.6% (n = 360,000); AID 686970;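 note: NT is the 2HG producing partner of a matched IDH1 knockdown line; potency is the fitted concentration of half-maximal effect; 0% = DMSO-treated cells and -100% = media-only wells without cells; nearly all actives have a fitted effect of over 55% in size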
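HT-1080-NT; 750 cells/well; 5% FBS RPMI; 48 h compound, 37 degrees C; CellTiter-Glo luminescence; curve fitting and curve-class assignment.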
IL1B secr inh: inflammasome signaling inhibition, IL-1 beta readout; THP-1 LPS/ATP IL-1B secretion, AlphaLISA, 16 h; hits give low values; activity change, % at 57.5 µM; actives 4.7% (n = 360,000); in the data active = activity change below about -50%; inconclusive = mostly about -30% to -49%
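Secreted IL-1B measured by AlphaLISA bead assay after 16 h compound exposure of THP-1 cells; compounds (final up to 57.5 uM) added 1 h before LPS (250 ng/mL) and ATP (1.25 mM) stimulation; lower signal means less secretion.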
HT1080 IDH1KD tx: HT-1080 IDH1 knockdown cell toxicity (counter line); HT-1080 IDH1 knockdown viability, ATP luminescence, 48 h; Potency, µM (highest dose often 46.1 µM), without a hit: at the highest dose activity, negative = toxicity, actives largely listed as cytotoxic; actives 2% (n = 360,000);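 note: potency is the fitted concentration of half-maximal effect; 0% = DMSO wells and -100% = cell-free medium wells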
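IDH1KD HT-1080 cells, 750/well, RPMI + 5% FBS; compound pinned after 2 h settling; 48 h, 37 °C; CellTiter-Glo luminescence; % activity normalised to DMSO and no-cell wells; curves fitted, classed by r2 and efficacy.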
TDP1 cell noCPT: qHTS for Inhibitors of human tyrosyl-DNA phosphodiesterase 1 (TDP1): qHTS in cells in absence of CPT. DT40 Tdp1-/- hTDP1 cells, no CPT, ATP luminescence, 48 h. Potency, µM (doses to about 46.2 µM), inactives show at the highest dose activity change, negative = growth inhibition, actives largely listed as inhibitors. actives 15% (n = 420,000). AID 686978, 2013; note: potency is the fitted concentration of half-maximal effect; nearly all actives have a fitted effect of over 55% in size
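Stably hTDP1-transfected Tdp1-null chicken DT40 cells were treated with library compounds minus camptothecin and grown for at least 48 hr at 37 °C, after which cellular ATP was quantified by luminescence.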
Numbers without * were called inactive; [ ] = remark or other dose. Only some compounds are listed: those with a hit (about 19% of all), similar ones and a draw of the others. Unless noted, calls come from the whole dose curve; as a rule, active = well fitted curve in the direction sought with a large enough effect; inconclusive = small, poorly fitted or top-dose-only effect, or another doubt; inactive = no such curve, though single readings can be large; an effect the other way counts as inactive or inconclusive. Unless noted, % is set by controls: 0 for no effect and ±100 for the full control effect.

CCc1cccc(NC(=O)c2coc(=O)c3ccccc23)c1 was read as TDP1 cell CPT -26% and TDP1 cell noCPT inconclusive.
For CCN1C(=S)SC(=O)C1=C1C=C(C)N(Cc2ccco2)C(C)=C1 the results were TDP1 cell CPT 4.6µM*, HT1080NT lethal -25%, IL1B secr inh -5, HT1080 IDH1KD tx -24% and TDP1 cell noCPT 5.2µM*.
Screening O=C(NCc1ccc2c(c1)CCN2C(=O)c1ccc(F)cc1)c1ccco1 returned TDP1 cell CPT 21µM* and TDP1 cell noCPT inconclusive.
Cc1cccc2[nH]c3c(N4CCN(C(=O)c5ccco5)CC4)ncnc3c12 was read as TDP1 cell CPT inconclusive, HT1080NT lethal 0%, IL1B secr inh inconclusive, HT1080 IDH1KD tx -1% and TDP1 cell noCPT 18µM*.
Screening Cc1ccc(NC(=O)c2oc3ccccc3c2NC(=O)Cc2ccccc2)cc1 returned TDP1 cell CPT 16µM* and TDP1 cell noCPT inconclusive.
For O=C(Cc1coc2cc(O)ccc12)N1CCN(S(=O)(=O)c2ccc(Br)cc2)CC1 the results were TDP1 cell CPT inconclusive, HT1080NT lethal -1%, IL1B secr inh inconclusive, HT1080 IDH1KD tx 3% and TDP1 cell noCPT 23µM*.
For COc1ccccc1-n1nnnc1SCC(=O)N(CC(C)C)C1CCS(=O)(=O)C1 (stereo not drawn) the results were TDP1 cell CPT -12%, HT1080NT lethal 5%, IL1B secr inh 0, HT1080 IDH1KD tx 2% and TDP1 cell noCPT -1%.
`CC(C)C(=O)Nc1cccc(COc2ccc(CN(Cc3ccccc3)C(=O)OC(C)(C)C)cc2)c1` gave TDP1 cell CPT inconclusive, HT1080NT lethal -7%, IL1B secr inh -6, HT1080 IDH1KD tx -15% and TDP1 cell noCPT 16µM*.
For CC(=O)Nc1ccc(S(=O)(=O)Nc2ccccc2C(=O)N2CCCC2)cc1 the results were TDP1 cell CPT 2%, HT1080NT lethal 14%, IL1B secr inh 12, HT1080 IDH1KD tx 4% and TDP1 cell noCPT -25%.
Cc1ccc(NC(=O)CN2CCc3ccccc3C2)cc1S(=O)(=O)N1CCOCC1 was read as TDP1 cell CPT inconclusive, HT1080NT lethal 1%, IL1B secr inh 15, HT1080 IDH1KD tx 1% and TDP1 cell noCPT inconclusive.
For COc1ccc(-c2cccc(NS(=O)(=O)c3cc(C)c(Cl)cc3C)c2)nn1 the results were TDP1 cell CPT 13µM* and TDP1 cell noCPT 23µM*.
COc1cccc(NC(=O)CN(C)C(=O)/C=C/c2ccc(S(=O)(=O)N3CCCCCC3)cc2)c1 was read as TDP1 cell CPT inconclusive, HT1080NT lethal -15%, IL1B secr inh -3, HT1080 IDH1KD tx inconclusive and TDP1 cell noCPT 18µM*.
For Nc1c(C(=O)NCCc2ccccc2)sc2nc(N3CCOCC3)c3c(c12)CCCC3 the results were TDP1 cell CPT 16µM*, HT1080NT lethal -20%, IL1B secr inh inconclusive, HT1080 IDH1KD tx -1% and TDP1 cell noCPT 23µM*.
O=C(COc1ccc(S(=O)(=O)NC2CCCCC2)cc1)NCCC1=CCCCC1 was read as TDP1 cell CPT inconclusive, HT1080NT lethal -8%, IL1B secr inh -15, HT1080 IDH1KD tx -13% and TDP1 cell noCPT inconclusive.
Screening Cc1ccccc1NC(=O)Cn1c(=O)sc2ccccc21 returned TDP1 cell CPT -3%, HT1080NT lethal 0%, IL1B secr inh -8, HT1080 IDH1KD tx -2% and TDP1 cell noCPT -10%.
c1ccc(-c2cc(-c3nc4ccccc4[nH]3)c3ccccc3n2)cc1 was read as TDP1 cell CPT inconclusive, HT1080NT lethal -29%, IL1B secr inh -67*, HT1080 IDH1KD tx inconclusive and TDP1 cell noCPT inconclusive.
Screening COc1ccc(CCN2CC(C(=O)NC3CCCCC3)CC2=O)cc1OC (stereo not drawn) returned TDP1 cell CPT -17%, HT1080NT lethal -4%, IL1B secr inh 29, HT1080 IDH1KD tx 4% and TDP1 cell noCPT 12%.
Screening Cc1ccc(C(=O)NCC(c2ccc3c(c2)OCO3)N2CCOCC2)cc1C (stereo not drawn) returned TDP1 cell CPT 21µM* and TDP1 cell noCPT 10µM*.
Screening CCC1CN(C(=O)N2CCC(C(=O)NCc3cccc(F)c3)CC2)c2ccccc2O1 (stereo not drawn) returned TDP1 cell CPT inconclusive, HT1080NT lethal 1%, IL1B secr inh 18, HT1080 IDH1KD tx -6% and TDP1 cell noCPT inconclusive.
`Cc1ccnc(NS(=O)(=O)c2ccc(NC(=O)c3cccc(Cl)c3)cc2)n1` gave TDP1 cell CPT -21%, HT1080NT lethal -1%, IL1B secr inh 21, HT1080 IDH1KD tx -2% and TDP1 cell noCPT 1%.
For Cc1cccc(N(C(=O)c2nsc(Cl)c2Cl)C(C(=O)NC2CCCC2)c2ccc(O)cc2)c1C (stereo not drawn) the results were TDP1 cell CPT inconclusive, HT1080NT lethal -2%, IL1B secr inh -73*, HT1080 IDH1KD tx -14% and TDP1 cell noCPT inconclusive.
Screening Cc1ccc(CN2CCN(/N=C/c3ccc(C(F)(F)F)cc3)CC2)cc1 returned TDP1 cell CPT inconclusive, HT1080NT lethal -10%, IL1B secr inh -4, HT1080 IDH1KD tx -7% and TDP1 cell noCPT inconclusive.
Cc1ncc2c(c1CNC(=O)/C=C/c1cccs1)CCN(C(=O)c1ccc3c(c1)OCCO3)C2 was read as TDP1 cell CPT 8%[9.04 µM] and TDP1 cell noCPT -3%.
For CCOC(=O)C1(C)CCCCCN1C(=O)c1ccc(OC)cc1 (stereo not drawn) the results were TDP1 cell CPT 16µM*, HT1080NT lethal 23%, IL1B secr inh 59, HT1080 IDH1KD tx 2% and TDP1 cell noCPT inconclusive.
O=C(OCCN1CCCCC1)c1c[nH]c2ccccc12 was read as TDP1 cell CPT 4%, HT1080NT lethal -11%, IL1B secr inh -9, HT1080 IDH1KD tx 6% and TDP1 cell noCPT -1%.
`CN(C)c1ccc(CC(=O)c2nc3ccccc3s2)cc1` gave TDP1 cell CPT 16µM*, HT1080NT lethal 0%, IL1B secr inh 35, HT1080 IDH1KD tx 4% and TDP1 cell noCPT inconclusive.
Screening O=C(CCNc1n[nH]c(=O)[nH]c1=O)N/N=C/c1ccc(C(F)(F)F)cc1 returned TDP1 cell CPT 3%, HT1080NT lethal 8%, IL1B secr inh 40, HT1080 IDH1KD tx 5% and TDP1 cell noCPT 18%.
CC(C)(C)NC(=S)Nc1ccc(Br)cc1 was read as TDP1 cell CPT inconclusive, HT1080NT lethal 5%, IL1B secr inh 1, HT1080 IDH1KD tx 1% and TDP1 cell noCPT inconclusive.
O=C(CN1C(=O)S/C(=C\c2ccc(F)cc2)C1=O)Nc1cccc(S(=O)(=O)NCc2ccco2)c1 was read as TDP1 cell CPT inconclusive, HT1080NT lethal -23%, IL1B secr inh inconclusive, HT1080 IDH1KD tx -10% and TDP1 cell noCPT inconclusive.
For O=C(c1ccc(F)cc1)N1c2nc(-c3ccco3)nn2C2(CCCCC2)[C@@H]2CCCC[C@@H]21 the results were TDP1 cell CPT inconclusive and TDP1 cell noCPT 23µM*.
`CCCN(CCC)C(=O)CSc1c2c(nc3ccc(Cl)cc13)CCCC2` gave TDP1 cell CPT 18µM* and TDP1 cell noCPT inconclusive.
